Source: PubChem BioAssay
Hits are enriched below; roughly 1.8% of the tested compounds scored in any of these assays.
PI4K2A block: qHTS for small molecular inhibitors of PI4K2A. AID 1346378, 2018. activity change, negative = inhibition, % at 76.9 µM. purified PI4K2A, ADP-Glo luminescence, 1 h; active compounds read low. Phosphatidylinositol 4-kinase type 2-alpha (Homo sapiens), Q9BTU6. 420,000 tested, 0.13% active; in the data active means activity change below about -50%; inconclusive means mostly about -30% to -49%;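 further: -100% = wells without enzyme as full effect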
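Compounds are screened against recombinant PI4K2A using PI as substrate and ATP, the latter dispensed at 300 microM. Reactions run one hour at ambient temperature before ADP-Glo detection; full inhibition defined by wells lacking enzyme.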
CtBP-E1A inh: qHTS Assay for Inhibitors of the CtBP/E1A Interaction; CtBP / adenovirus E1A interaction (AlphaScreen); AlphaScreen GST-E1A/His-CtBP binding, 1536-well; active compounds read low; activity change, % (concentration not given with the values); 340,000 tested, 0.49% active; AID 651724, 2012
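AlphaScreen with 125 nM GST-E1A and 125 nM His-CtBP (5X stocks) in Tris pH 8.0, 300 mM NaCl, BSA, Tween 20, TCEP. Compounds preincubated 2 h at 37 deg C, then glutathione donor/nickel acceptor beads added for 1 h at 37 deg C in dark.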
PI5P4Ka inh: qHTS for Inhibitors of phosphatidylinositol 5-phosphate 4-kinase (PI5P4K) | PI5P4Kalpha enzyme, ADP-Glo luminescence, 60 min; active compounds read low | 330,000 tested, 1.2% active | Phosphatidylinositol 5-phosphate 4-kinase type-2 alpha (Homo sapiens), P48426 | max response, %; active means max response of -50% or lower; inconclusive means between -30% and -50%; inactive means -30% or higher; further: value at the top dose of about 77 µM
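qHTS, 1536-well: enzyme/substrate mix, compound by pin tool, 5 microM ATP final; RT 60 min; ADP-Glo reagents 1 (45 min) then 2 (30 min); luminescence.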
pAkt inh: HTS Assay for Inhibitors of Akt Phophorylation: Primary Screen. Neuro2A IGF-stimulated pAkt S473 HTRF, 20 min; active compounds read low. activity change, % for hits at 50 µM. 360,000 tested, 0.32% active. AID 651550, 2012; in the data active means activity change below about -80%; inconclusive means mostly about -51% to -80%
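Neuro2A cells (4,500/well, DMEM with 0.5% FBS) were treated with compound at a single 50 µM final concentration, stimulated with 6 nM IGF for 20 min at 37 °C, and lysed. Phospho-Akt Ser473 was read by HTRF as 665/615 ratio ×10^4.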
Six1-Eya2 inh: qHTS Assay for Inhibitors of the Six1/Eya2 Interaction. Homeobox protein SIX1 (Homo sapiens) + Protein phosphatase EYA2 (Homo sapiens), …. 360,000 tested, 0.56% active. AID 651725, 2012. activity change, % (no concentration beside the values). AlphaScreen GST-Six1/His-Eya2 binding, biochemical; active compounds read low
Target sequence (O00167 whole entry, looked up): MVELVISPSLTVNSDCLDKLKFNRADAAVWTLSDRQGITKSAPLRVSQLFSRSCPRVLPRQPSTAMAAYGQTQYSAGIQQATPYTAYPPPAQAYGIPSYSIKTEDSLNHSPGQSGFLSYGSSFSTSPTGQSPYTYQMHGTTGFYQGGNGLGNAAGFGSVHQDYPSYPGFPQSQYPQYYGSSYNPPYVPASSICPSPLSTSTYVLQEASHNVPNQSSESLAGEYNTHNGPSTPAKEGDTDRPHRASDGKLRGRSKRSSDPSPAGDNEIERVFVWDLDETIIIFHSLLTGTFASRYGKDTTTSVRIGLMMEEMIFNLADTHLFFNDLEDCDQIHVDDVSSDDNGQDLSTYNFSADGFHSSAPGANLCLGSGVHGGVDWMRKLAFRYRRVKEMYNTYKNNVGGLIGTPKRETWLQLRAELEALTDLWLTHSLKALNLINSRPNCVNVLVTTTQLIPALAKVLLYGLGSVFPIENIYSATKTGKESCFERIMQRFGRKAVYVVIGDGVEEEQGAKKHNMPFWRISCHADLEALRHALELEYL
Target sequence (Q15475 whole entry, looked up): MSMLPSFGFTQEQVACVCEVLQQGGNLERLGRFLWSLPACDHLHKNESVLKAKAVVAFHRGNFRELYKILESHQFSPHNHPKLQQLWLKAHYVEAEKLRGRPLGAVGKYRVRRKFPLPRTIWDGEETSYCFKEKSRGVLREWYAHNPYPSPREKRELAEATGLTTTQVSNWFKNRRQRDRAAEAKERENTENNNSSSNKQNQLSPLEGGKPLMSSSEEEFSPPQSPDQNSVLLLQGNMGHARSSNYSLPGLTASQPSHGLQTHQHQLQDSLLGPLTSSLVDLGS
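GST-Six1 + His-Eya2 (5X stock: 250/500 nM); Tris pH 8.0, 300 mM NaCl, 0.05% BSA, 0.02% Tween 20; GSH donor/Ni acceptor beads; 1 h 37 °C dark; AlphaScreen readout.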
Active calls of the source: *. Unless noted, no stated cut-off is given here; in the data, active means activity change below about -65%; inconclusive means mostly about -30% to -63%; inactive means weaker than that. Unless noted, on the % scale 0 is the no-effect control and ±100 the full control effect.

Screening Cc1ccc(NC(=O)C2CCN(S(=O)(=O)c3ccccc3)CC2)cc1 returned PI4K2A block 3, CtBP-E1A inh -13, PI5P4Ka inh -12, pAkt inh inactive and Six1-Eya2 inh 8.
Screening CCSc1nnc(NC(=O)c2cnccn2)s1 returned PI4K2A block -2, CtBP-E1A inh 1, pAkt inh inactive and Six1-Eya2 inh -1.
Screening COC(=O)CCCC1=CC2=CC(=O)C(C)(OC(=O)c3cccs3)C(=O)C2=CN1C1CCCC1 (stereo unspecified) returned PI4K2A block -3, CtBP-E1A inh -2, PI5P4Ka inh 0, pAkt inh inactive and Six1-Eya2 inh -2.
For COCCNc1nc(-c2cc(F)ccc2C)c2sc(-c3ccccc3)cc2n1 the results were PI4K2A block -2, CtBP-E1A inh 9, PI5P4Ka inh 15, pAkt inh inactive and Six1-Eya2 inh 8.
`Cc1ccc(-c2nnc(Nc3cccc(Cl)c3)c3ccccc23)cc1S(=O)(=O)NCC1CCCO1` (stereo unspecified) gave PI4K2A block -5.
For NS(=O)(=O)c1ccc(Nc2nc(-c3ccc(F)cc3)cs2)cc1 the results were PI4K2A block -3, CtBP-E1A inh -1, PI5P4Ka inh 2, pAkt inh inactive and Six1-Eya2 inh -11.
`CCOP(=O)(c1c(F)c(F)c(F)c(F)c1F)C(O)c1ccccc1` (stereo unspecified) gave PI4K2A block 3, CtBP-E1A inh 10, PI5P4Ka inh 1, pAkt inh -116%* and Six1-Eya2 inh -9.
`O=C(N/N=C/c1cc(Br)ccc1O)c1ccccc1Cl` gave PI4K2A block 3, CtBP-E1A inh -79*, PI5P4Ka inh -2, pAkt inh inactive and Six1-Eya2 inh -88*.
O=[N+]([O-])c1cccc(N/N=C/c2cc([N+](=O)[O-])ccc2O)c1 was read as PI4K2A block 2, CtBP-E1A inh -10, PI5P4Ka inh 8, pAkt inh inactive and Six1-Eya2 inh -17.
COc1ccc(OC)c(NC(=O)CSc2nnc(C3CCCCC3)n2-c2ccccc2)c1 was read as PI4K2A block -11, CtBP-E1A inh -5, PI5P4Ka inh -11, pAkt inh -111%* and Six1-Eya2 inh -10.
COc1ccc(OC)c(Nc2nc(-c3sc(N)nc3C)cs2)c1 was read as PI4K2A block 7, CtBP-E1A inh -68* and Six1-Eya2 inh inconclusive.
NC(=S)N/N=C/c1coc2c(ccc3ccccc32)c1=O was read as PI4K2A block 2, CtBP-E1A inh 6, PI5P4Ka inh -15, pAkt inh inactive and Six1-Eya2 inh -2.
`N#C/C(=C\c1ccc[nH]1)C(=O)Nc1ccccc1[N+](=O)[O-]` gave PI4K2A block -28, CtBP-E1A inh -19, PI5P4Ka inh -65*, pAkt inh inactive and Six1-Eya2 inh -23.
Screening CN(C)CCNC(=O)c1cccc(-c2cnc3c(NC=O)cc(-c4cccc(F)c4)cn23)c1 returned PI4K2A block 0, CtBP-E1A inh -14, PI5P4Ka inh -3, pAkt inh inactive and Six1-Eya2 inh -15.
Screening CCc1c(Cl)nc(N)nc1Nc1ccccc1C returned PI4K2A block 1, CtBP-E1A inh 5, PI5P4Ka inh 12, pAkt inh inactive and Six1-Eya2 inh -1.
For COc1ccc(-c2onc3ccc(C(=O)/C=C/N(C)C)cc23)cc1 the results were PI4K2A block -13, CtBP-E1A inh 0, PI5P4Ka inh -78*, pAkt inh inactive and Six1-Eya2 inh 22.
O=C(c1cc(COc2ccc3ncccc3c2)on1)N1CCC[C@H]1CO was read as PI4K2A block -5, CtBP-E1A inh 2, PI5P4Ka inh 2, pAkt inh inactive and Six1-Eya2 inh -2.
For C[C@H]1COC2=C1C(=O)C(=O)c1c2ccc2c1CCCC2(C)C the results were PI4K2A block -26, CtBP-E1A inh -27, PI5P4Ka inh -52*, pAkt inh inactive and Six1-Eya2 inh inconclusive.
Screening CC1CCCN(C2=C(NS(=O)(=O)c3ccc(Br)cc3)C(=O)c3ccccc3C2=O)C1 (stereo unspecified) returned PI4K2A block -12, CtBP-E1A inh inconclusive, PI5P4Ka inh 1, pAkt inh inactive and Six1-Eya2 inh -3.
For O=C(O)c1ccc2c(c1)C(=O)N(CCCCCCCN1C(=O)c3ccc(C(=O)O)cc3C1=O)C2=O the results were PI4K2A block -1, CtBP-E1A inh -2, PI5P4Ka inh -78*, pAkt inh inactive and Six1-Eya2 inh -4.
Screening Cc1ccccc1N=C1NC(=O)/C(=C/c2cccn2-c2cccc(C(=O)O)c2)S1 returned PI4K2A block 3, CtBP-E1A inh 5, PI5P4Ka inh -87*, pAkt inh inactive and Six1-Eya2 inh -16.
For O=C(c1cccs1)N1CCN(Cc2ccccn2)CC1 the results were PI4K2A block -1, CtBP-E1A inh 0, PI5P4Ka inh -3, pAkt inh inactive and Six1-Eya2 inh 5.
`Cc1cccc(OCc2nc(-c3ccccn3)n[nH]2)c1` gave PI4K2A block 4, CtBP-E1A inh -89*, PI5P4Ka inh 0, pAkt inh inactive and Six1-Eya2 inh -94*.
Screening Cc1ccc(C(=O)OC2CCN(c3ccc([N+](=O)[O-])cc3)CC2)cc1 returned PI4K2A block -3, CtBP-E1A inh 4, PI5P4Ka inh 5, pAkt inh inactive and Six1-Eya2 inh -4.
`Oc1c(C(Nc2cccc(C(F)(F)F)c2)c2ccncc2)ccc2cccnc12` (stereo unspecified) gave PI4K2A block -2, CtBP-E1A inh -94*, PI5P4Ka inh -7, pAkt inh inactive and Six1-Eya2 inh -92*.
`NNC(=O)CNC(=O)Nc1n[nH]c(=S)s1` gave PI4K2A block 0, CtBP-E1A inh 1, PI5P4Ka inh inconclusive, pAkt inh inactive and Six1-Eya2 inh -5.
For O=C(NCc1ccco1)c1cc2c(s1)CSC2 the results were PI4K2A block -25, CtBP-E1A inh 0, pAkt inh inactive and Six1-Eya2 inh inconclusive.
`C[C@@H]1CN([C@H](C)CO)C(=O)CCCn2cc(nn2)CO[C@H]1CN(C)S(=O)(=O)c1cccc(C#N)c1` gave PI4K2A block -5, CtBP-E1A inh 3, PI5P4Ka inh -4, pAkt inh inactive and Six1-Eya2 inh 10.
For O=C(O)c1cccc(NC(=S)N/N=C/c2ccccn2)c1 the results were PI4K2A block -12, PI5P4Ka inh inconclusive, pAkt inh inactive and Six1-Eya2 inh -76*.
`Cc1ccc(S(=O)(=O)SCCCSS(=O)(=O)c2ccc(C)cc2)cc1` gave PI4K2A block -1, CtBP-E1A inh 8, PI5P4Ka inh -73*, pAkt inh inactive and Six1-Eya2 inh -5.
